Assay outcomes: PubChem, Sanford-Burnham Center for Chemical Genomics
Hits are enriched below; roughly 2.7% of the tested compounds scored in any of these assays.
aDG glyco act – alpha-DG glycosylation activation. 360,000 compounds, 0.22% hits. Pro5-aDG cells, alpha-DG glycosylation AlphaScreen (IIH6); 0% Pro5, 100% B10-LARGE cell signal. activation, % at 10 µM. AID 624168;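 active means activation of at least 8% versus controls, or a plate z-score of at least 8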;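 further: Pro5 are CHO cells carrying HIG-tagged alpha-DG that lacks glycosylation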
MPTP block – inhibitors of mitochondrial permeability transition pore. inhibition, % at 10 µM. 360,000 compounds, 1.4% hits. isolated mouse mitochondria, Ca2+ swelling absorbance, 30 min. AID 602449;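 active means inhibition of 50% or more, scaled per plate between neutral and stimulator controls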;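 further: 0% = DMSO wells given calcium and 100% = 1 mM EGTA wells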
TAG inh – reduces triacylglycerol accumulation in H9c2 cells | Nile Red lipid (TAG) fluorescence; cells loaded with 200 µM oleic acid | inhibition, % at 12.5 µM | 230,000 compounds, 0.66% hits | AID 651582;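 active means pattern-corrected inhibition of lipid staining of at least 50% with the nuclear-stain viability signal not falling by more than 50%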;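 further: 0% = DMSO wells and 100% = triacsin C control wells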
NadD inh – blocks S. aureus nicotinate mononucleotide adenylyltransferase. purified NadD enzyme, colorimetric absorbance read-out. inhibition, % at 20 µM. 360,000 compounds, 0.78% hits. AID 602399; in the data active means inhibition above about 26%
H9c2 TAG conf – triacylglycerol accumulation inhibition, confirmation. inhibition, % at 12.5 µM. shares compounds with TAG inh. H9c2 lipid accumulation, Nile Red fluorescence; cells loaded with 200 µM oleic acid. AID 651629. 990 compounds, 71% hits;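 active means mean inhibition across replicates of 40% or more; inactive means mean inhibition below 40%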;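 further: plate controls were DMSO only wells for no effect and Triacsin C treated wells for full effect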
Active calls of the source: *; . = not tested or not shown.

SMILES	aDG glyco act	MPTP block	TAG inh	NadD inh	H9c2 TAG conf
O=S(=O)(CCN1CCN(c2ccccc2O)CC1)c1cc(Cl)ccc1Cl	1	-1	2	-5	.
CNc1nc(-c2ccc([N+](=O)[O-])cc2)cs1	0	-4	-9	-4	.
COc1ccc(CNC(=O)c2ccc(N3CCC4(CC3)CC(c3ccc(Cl)cc3)=NO4)c(NC(=O)Cc3ccc(F)cc3)c2)cc1	0	1	60*	21	44*
CCOc1ccc(CCNC(=O)CCc2nc(-c3ccc(C)cc3)no2)cc1OCC	0	2	63*	1	45*
CN(C)C(=O)CCc1ccc2c3c([nH]c2c1)[C@]1(C)[C@@H](C(=O)N2CCCCC2)C[C@H](CC(=O)NCC24CC5CC(CC(C5)C2)C4)C(=O)N1CC3	0	10	24	2	.
COc1ccccc1CNC(=O)CN1C(=O)NC(c2ccccc2)(c2ccc(C)c(C)c2)C1=O (configuration not stated)	0	-1	54*	15	36
COc1ccc2sc(-c3ccc(N(C)C)cc3)c(C#CCCO)c2c1	1	3	76*	-8	87*
CCN(CC)CCn1c2c(c(SCC(=O)Nc3ccc(C)c(F)c3)nc1=O)CCCC2	0	-1	53*	-4	19
CSc1cc(-c2ccc(Cl)cc2)n(Cc2ccccc2)c(=O)c1C#N	0	7	64*	2	36
O=C(CSc1cccc2cccnc12)Nc1ccc(S(=O)(=O)N2CCOCC2)cc1	0	2	72*	-1	57*
CCO[C@@H]1OC(C(=O)N2CCN(Cc3ccc4c(c3)OCO4)CC2)=C[C@H](C)[C@H]1CCCO	0	0	53*	-4	-5
CSC1=C(C#N)C(c2ccccc2C)C(C#N)=C(N)N1 (configuration not stated)	0	3	55*	-1	5
Cc1ccc(/C=N/NC(=O)Cc2c[nH]c3ccccc23)c(C)c1	0	-5	54*	1	44*
CCN(CC)S(=O)(=O)c1ccc(N2CCOCC2)c(NC(=O)c2[nH]c(C)c(C(C)=O)c2C)c1	-1	-1	69*	-2	75*
Cc1cccc(C)c1NC(=O)CN(C)C(=O)Cn1c(=O)cnc2ccccc21	0	-2	2	3	.
CCCCC1CC(CSC(=N)N)OC1=O (configuration not stated)	0	0	-13	2	.
Cc1nn2c(N3CCCC3)cc(C(C)C)nc2c1-c1ccccc1	2	3	72*	-1	59*
CCCCN1C=C(C(=O)OC)C(c2ccccc2C(F)(F)F)C(C(=O)OC)=C1	1	2	54*	-2	31
CC(=O)Nc1cccc(-c2csc(C(O)c3ccc(F)c(F)c3)n2)c1 (configuration not stated)	0	1	-8	-4	.
CN(C)CCCNC(=O)C[C@H]1C[C@H](C(=O)N2CCCCC2)[C@@]2(C)c3[nH]c4cc(-c5ccco5)ccc4c3CCN2C1=O	0	-2	58*	3	22
CCOc1ccc2nc(NC3=NC(c4ccc(OC)cc4)CC(=O)N3)nc(C)c2c1 (configuration not stated)	0	2	.	14	.
CCN(CC(=O)Nc1ccccc1OC)C(=O)CN1C(=O)NC(C)(c2ccc3ccccc3c2)C1=O (configuration not stated)	0	-2	-16	0	.
CCCCOCCCNC(=O)C[C@@H]1C[C@@]2(C(=O)OCC)CCC=C2N(Cc2ccccc2)C1=O	0	0	.	1	.
O=C(Cc1ccccc1F)Nc1ccc(SC(F)F)cc1	1	11	-2	2	.
COc1ccc2c(c1)[nH]c1c(=O)n(/N=C/C3C(C)C=C(C)CC3C)c(=O)[nH]c12 (configuration not stated)	0	3	85*	-2	20
CC(C)n1cc(/C=C2/NC(=O)N(c3cccc(Cl)c3)C2=O)c2ccccc21	3	3	55*	17	23
CC(=O)Nc1ccc(-c2ccnc3c2CC(C)(C(=O)Nc2cccc(OC(F)(F)F)c2)O3)cc1 (configuration not stated)	0	0	-3	-2	.
CCc1nnc(NC(=O)c2cc3c(s2)CCCCC3)s1	0	-2	50*	14	12
CCCN(CCC)S(=O)(=O)c1ccc(C(=O)Nc2nnc(-c3cccc(OC)c3)o2)cc1	3	-27	7	19	.
CCOC(=O)c1cc(-c2ccccc2)sc1NC(=O)COC(=O)c1cccc(S(N)(=O)=O)c1	-1	3	78*	30	68*
